{"source": "PubChem BioAssay AID651640", "about": "(Broad Institute, 2012)", "note": "“And” between values parts separate entries of the source, which are not always exact repeats. Identical values can stand only once. In all, about 350,000 compounds went through this assay and about 6,000 (1.7%) were called active. Inconclusive results (about 5%) are left out. The sample holds actives, similar compounds and a random draw of the others, so the mix is not that of the screen. Cut-off read from the data, not from the text of the source: active = CPE inhibition above about 20% (passing the limit was not always enough); inconclusive = no clear call, values can overlap the other calls; tested in BHK-21 cells. Some structures have more than one record in an assay (separate samples or runs), and their calls can disagree."}
{"experiment": "protection of cells from dengue 2 killing – plate reader, single concentration, primary screen (AID 651640);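 note: 0% = median of neutral control wells and 100% = median of positive control wells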", "conditions": "DENV2-infected cells, cytopathic effect rescue, at 9.99 µM, stronger effect = higher value"}
{"smiles": "COc1cccc(-c2ccc3c(c2)O[C@H](CN(C)C(=O)c2ccccc2F)[C@@H](C)CN([C@@H](C)CO)S3(=O)=O)c1", "CPE inhibition": "-3.52% (inactive)"}
{"smiles": "O=S(=O)(c1ccc(F)cc1)N1CCCCN2[C@H](C1)[C@H](c1ccc(C3=CCCCC3)cc1)[C@@H]2CO", "CPE inhibition": "-4.44% (inactive)"}
{"smiles": "COc1ccc2c3c(n(C)c2c1)[C@@H](CO)N(CC1CC1)CC31CCN(C(=O)c2cccc(F)c2)CC1", "CPE inhibition": "-5.77% (inactive)"}
{"smiles": "C[C@@H]1CN([C@H](C)CO)C(=O)c2cccc(NC(=O)NC3CCCCC3)c2O[C@@H]1CN(C)CC1CCCCC1", "CPE inhibition": "-11% (inactive)"}
{"smiles": "O=C(NC(=S)Nc1ccc(Br)cc1F)C1CCCCC1", "CPE inhibition": "-4% (inactive)"}
{"smiles": "Cc1noc(C)c1NC(=O)Nc1ccc2c(c1)C(=O)N([C@H](C)CO)C[C@H](C)[C@H](CN(C)Cc1ccc(-c3ccccc3)cc1)O2", "CPE inhibition": "5.27% (inactive)"}
{"smiles": "C=CC[C@]1(C(=O)NCC(O)CO)N=C(c2ccc(OCCCO)cc2)O[C@H]1c1ccccc1", "note": "(stereo partly specified)", "CPE inhibition": "1.79% (inactive)"}
{"smiles": "CC1(C)CN(CCc2ccccc2)C(=O)[C@H]1CC(=O)Nc1ccc(Br)cc1", "CPE inhibition": "0.989% (inactive)"}
{"smiles": "C[C@H](CO)N1C[C@H](C)[C@H](CN(C)C(=O)Nc2cccc(Cl)c2Cl)OCc2ccccc2-c2ccccc2C1=O", "CPE inhibition": "-3.92% (inactive)"}
{"smiles": "COCC(=O)N(C)C[C@H]1Oc2cc(Br)ccc2S(=O)(=O)N([C@H](C)CO)C[C@H]1C", "CPE inhibition": "21.7% (inactive) and 31.3% (active)"}
{"smiles": "CCS(=O)(=O)N1CC2(CN(Cc3ccccc3)[C@@H](CO)c3c2c2ccc(OC)cc2n3C)C1", "CPE inhibition": "6.33% (inactive)"}
{"smiles": "CN1C[C@@H]2[C@H](c3ccccc31)[C@H](CO)N2C(=O)Nc1ccc(F)cc1", "CPE inhibition": "-5.89% (inactive)"}
{"smiles": "CCCNC(=O)C1(C)CCCN(Cc2cccc(C(F)(F)F)c2)C1", "note": "(stereo unspecified)", "CPE inhibition": "10.8% (inactive)"}
{"smiles": "COCC#Cc1ccc([C@H]2[C@H](CO)N3CCCCN(Cc4ccncc4)C[C@@H]23)cc1", "CPE inhibition": "3.44% (inactive)"}
{"smiles": "O=C(CN1CCOCC1)Nc1ccccc1", "CPE inhibition": "1.83% (inactive)"}
{"smiles": "O=C(Nc1ccccc1)N[C@@H]1CC[C@H](CCNS(=O)(=O)c2ccccc2F)O[C@@H]1CO", "CPE inhibition": "-0.044% (inactive)"}
{"smiles": "COc1ccc(C[C@H]2CN3C(=NC[C@H]3C)N2CCNC(=O)CCC2CCCCC2)cc1", "CPE inhibition": "-4.48% (inactive)"}
{"smiles": "C[C@@H]1CN([C@H](C)CO)C(=O)Cc2cc(NC(=O)Nc3cccc4ccccc34)ccc2O[C@@H]1CN(C)Cc1ccc(C(=O)O)cc1", "CPE inhibition": "-18.4% (inactive)"}
{"smiles": "O=S(=O)(c1ccc(F)cc1)N1CC[C@@H]2[C@@H](CO)Nc3ccc(-c4ccccc4F)cc3[C@@H]21", "CPE inhibition": "77.9% (active)"}
{"smiles": "O=C(C[C@@H]1C=C[C@@H](NS(=O)(=O)c2ccc(F)cc2)[C@@H](CO)O1)NCCN1CCCCC1", "CPE inhibition": "-0.229% (inactive)"}
{"smiles": "Cc1noc(C)c1NC(=O)Nc1cccc2c1O[C@H](CN(C)C(=O)Nc1c(C)noc1C)[C@@H](C)CN([C@@H](C)CO)C2=O", "CPE inhibition": "-1.85% (inactive)"}
{"smiles": "CN1C(=O)c2cc(NC(=O)c3cnccn3)ccc2OC[C@@H]2O[C@H](CC(=O)O)CC[C@@H]21", "CPE inhibition": "0.738% (inactive)"}
{"smiles": "Cn1cnc(S(=O)(=O)N2C[C@H](O)COC[C@@H]3O[C@H](CC(=O)NCc4cccc(F)c4)CC[C@H]32)c1", "CPE inhibition": "-0.815% (inactive)"}
{"smiles": "COc1ccc(N2CCN(C(=O)c3cccs3)CC2)cc1", "CPE inhibition": "5.45% (inactive)"}
{"smiles": "C[C@H](CO)N1C[C@H](C)[C@@H](CN(C)CC2CC2)OCCCC[C@H](C)Oc2ccc(NC(=O)Cc3ccccc3)cc2C1=O", "CPE inhibition": "57.8% (active)"}
{"smiles": "O=C(Nc1ccc2c(c1)[C@@H]1C[C@H](CC(=O)N3CCOCC3)O[C@@H](CO)[C@@H]1O2)C1CCOCC1", "CPE inhibition": "14.6% (inactive)"}
{"smiles": "CCCC#Cc1ccc([C@H]2[C@@H](CO)N(C(=O)C3CC3)[C@H]2C#N)cc1", "CPE inhibition": "39.4% (active)"}
{"smiles": "C[C@H](CO)N1C[C@H](C)[C@@H](CN(C)C(=O)CCC(F)(F)F)OCCCC[C@H](C)Oc2ccc(NC(=O)C3CCCCC3)cc2C1=O", "CPE inhibition": "-0.808% (inactive)"}
{"smiles": "CC(C)[C@@H](C)/C=C/[C@@H](C)[C@H]1CC[C@@H]2[C@]1(C)CCC1[C@]23C=C[C@]2(C[C@@H](O)CC[C@]12C)N(c1ccc([N+](=O)[O-])cn1)O3", "note": "(stereo partly specified)", "CPE inhibition": "-2.89% (inactive)"}
{"smiles": "COc1ccc(S(=O)(=O)N(C)C[C@H]2OCCCC[C@@H](C)Oc3ccc(NC(=O)NC(C)C)cc3C(=O)N([C@H](C)CO)C[C@H]2C)cc1", "CPE inhibition": "-2.15% (inactive)"}
{"smiles": "Cc1ccc(O)c(CCc2ccccc2)n1", "CPE inhibition": "1.33% (inactive)"}
{"smiles": "CCNC(=O)[C@@H]1[C@@H](CO)[C@@H]2Cn3c(ccc(C4=CCCCC4)c3=O)[C@@H]2N1Cc1ccccc1F", "CPE inhibition": "2.99% (inactive)"}
{"smiles": "COC(=O)[C@]12CCCCC=C1N(Cc1cccc3ccccc13)C(=O)[C@H](CC(=O)N1CCOCC1)C2", "CPE inhibition": "99.4% (active)"}
{"smiles": "C[C@@H]1CN([C@H](C)CO)C(=O)c2cc(-c3cccc(C#N)c3)cnc2O[C@H]1CN(C)C(=O)C1CCC1", "CPE inhibition": "27.5% (active)"}
{"smiles": "Cc1ccc(C(=O)C(=S)N2CCOCC2)cc1", "CPE inhibition": "41.4% (active)"}
{"smiles": "O=C(C1CCCN(S(=O)(=O)c2ccccc2)C1)N1CCN(c2ccc(F)cc2)CC1", "note": "(stereo unspecified)", "CPE inhibition": "-0.979% (inactive)"}
{"smiles": "C[C@H]1CN([C@@H](C)CO)S(=O)(=O)c2ccc(-c3cncnc3)cc2O[C@H]1CN(C)Cc1ccncc1", "CPE inhibition": "35.7% (active)"}
{"smiles": "COc1ccc(NC(=O)N(C)C[C@@H]2OCCCC[C@@H](C)Oc3ccc(NS(=O)(=O)c4ccc(Cl)cc4)cc3C(=O)N([C@H](C)CO)C[C@H]2C)cc1", "CPE inhibition": "37.6% (active)"}
{"smiles": "COCC(=O)N1[C@H](CNC(=O)c2ccccn2)[C@H](c2ccccc2)[C@@H]1CO", "CPE inhibition": "35.1% (active)"}
{"smiles": "CC(C)NC(=O)Nc1cccc2c1O[C@@H](CN(C)Cc1ccc(C(=O)O)cc1)[C@@H](C)CN([C@H](C)CO)C2=O", "CPE inhibition": "-5.2% (inactive)"}
{"smiles": "CO[C@@H]1CN(C)C(=O)c2cc(NC(=O)C3CC3)ccc2OC[C@H](C)N(C(=O)CN2CCOCC2)C[C@@H]1C", "CPE inhibition": "-10.9% (inactive) and -2.35% (inactive)"}
